Drawing on PubChem BioAssay (NCI), this text covers growth inhibition for 19 compounds.

Structures are written as SMILES. The panel holds about 79,000 compounds, 15% with a hit somewhere; the sample as a whole holds those more often. Activity calls are given as the source filed them. No stated cut-off is given here; in the data, active means growth inhibition above about 70%; inactive means the rest.

The nature of this test: NCI Yeast Anticancer Drug Screen. Data for the rad50 strain (AID 155).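 Further: 0% = growth of vehicle-only cultures of the same strain.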 The conditions noted are these: S. cerevisiae rad50 strain growth inhibition; at 50.0 µM; active compounds read high. The method, boiled down: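 Relative growth inhibition (compound vs vehicle) was measured in yeast with a defined repair-gene alteration.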
For the compound `O=C(O)CSCc1nc2ccccc2[nH]1`, the growth inhibition is -10.8% (inactive).

Consider `COc1cc(-c2cc(=O)c3c(C)cc(O)cc3o2)cc(OC)c1OC`, for which the growth inhibition is -2.1% (inactive).

As for `OCC1OC(Nc2ccccc2O)C(O)C(O)C1O` (centres undefined), the growth inhibition is 41.5% (inactive).

On to `CN(c1ccccc1Cl)S(C)(=O)=O`, for which the growth inhibition was -4.2% (inactive).

Regarding `COc1ccc(C(C#N)N2CCOCC2)cc1` (centres undefined), the growth inhibition was 17.8% (inactive).

On to `Cn1/c(=N\N=C\C(=O)O)sc2ccccc21`, for which the growth inhibition is -6.1% (inactive).

`CC1(O)CC2CC1C(C(=O)O)C2C(=O)O` (centres undefined): the growth inhibition is -0.85% (inactive).

For the compound `O=C(O)/C=C\C(=O)Nc1ccccc1NC(=O)/C=C/C(=O)O`, the growth inhibition was 3.45% (inactive).

In the case of `Cc1ccc(S(=O)(=O)Nc2ccccc2C2Nc3ccccc3C(=O)O2)cc1` (centres undefined), the growth inhibition is -23.5% (inactive).

With `Cn1c(=S)sc2ccc3ccccc3c21`, the growth inhibition is -17.4% (inactive).

As for `CCOC(=O)NC(C)(C)CN(C(=O)OCC)c1ccccc1`, the growth inhibition is -31.4% (inactive).

`CCCN(CCC)CCC(=O)OCC`: the growth inhibition is -18.2% (inactive).

As to `CCOc1ccc(/C=C(/C#N)C(N)=O)cc1`, the growth inhibition was 9.7% (inactive).

For the compound `C=CCNC(=O)C(O)C(O)C(=O)NCC=C` (centres undefined), the growth inhibition was -25.1% (inactive).

On to `CC(/C=N/N1C(=O)c2ccccc2C1=O)c1ccccc1` (centres undefined), for which the growth inhibition is 12.8% (inactive).

For `O=C1OC(c2ccc(Cl)cc2)=N/C1=C\c1ccccc1`, the growth inhibition was -4.85% (inactive).

For `COc1ccc(-c2cc(=O)c3c(ccc4ccccc43)o2)cc1`, the growth inhibition was 21.6% (inactive).

As to `COc1cc(/C=C2/SC(=S)NC2=O)cc(OC)c1OC`, the growth inhibition is 16.8% (inactive).

`O=c1c(=O)n(CCO)n(CCO)c(=O)n1CCO`: the growth inhibition is -29.7% (inactive).
